The whole screen tested about 220,000 compounds, of which about 910 (0.41%) were called active. The entries come from a sample that favours actives as a whole. Results with a measured potency or affinity are listed apart. Values without a mark were called inactive.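 The calls were made as follows: active = primary inhibition above the hit cutoff, then over 50% inhibition at one or more dose response concentrations (cut at about 23% in these data, passing the limit was not always enough); inconclusive = conflicting primary data, or primary hits not chosen for dose response; inactive = low primary inhibition, or under 50% at every dose.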
biological target: Aminopeptidase N (Plasmodium falciparum (isolate 3D7)) (UniProt O96935); experiment: P. falciparum M1AAP inhibitors, biochemical, fluorogenic H-Leu-NHMec substrate, 1536-well (AID 1445); conditions: recombinant M1AAP, H-Leu-NHMec fluorogenic kinetic assay; at 30 µM, hits give high values unless noted;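 also: plate controls were DMSO full reaction for no effect and no enzyme background for full effect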
Sequence (O96935 whole entry, looked up): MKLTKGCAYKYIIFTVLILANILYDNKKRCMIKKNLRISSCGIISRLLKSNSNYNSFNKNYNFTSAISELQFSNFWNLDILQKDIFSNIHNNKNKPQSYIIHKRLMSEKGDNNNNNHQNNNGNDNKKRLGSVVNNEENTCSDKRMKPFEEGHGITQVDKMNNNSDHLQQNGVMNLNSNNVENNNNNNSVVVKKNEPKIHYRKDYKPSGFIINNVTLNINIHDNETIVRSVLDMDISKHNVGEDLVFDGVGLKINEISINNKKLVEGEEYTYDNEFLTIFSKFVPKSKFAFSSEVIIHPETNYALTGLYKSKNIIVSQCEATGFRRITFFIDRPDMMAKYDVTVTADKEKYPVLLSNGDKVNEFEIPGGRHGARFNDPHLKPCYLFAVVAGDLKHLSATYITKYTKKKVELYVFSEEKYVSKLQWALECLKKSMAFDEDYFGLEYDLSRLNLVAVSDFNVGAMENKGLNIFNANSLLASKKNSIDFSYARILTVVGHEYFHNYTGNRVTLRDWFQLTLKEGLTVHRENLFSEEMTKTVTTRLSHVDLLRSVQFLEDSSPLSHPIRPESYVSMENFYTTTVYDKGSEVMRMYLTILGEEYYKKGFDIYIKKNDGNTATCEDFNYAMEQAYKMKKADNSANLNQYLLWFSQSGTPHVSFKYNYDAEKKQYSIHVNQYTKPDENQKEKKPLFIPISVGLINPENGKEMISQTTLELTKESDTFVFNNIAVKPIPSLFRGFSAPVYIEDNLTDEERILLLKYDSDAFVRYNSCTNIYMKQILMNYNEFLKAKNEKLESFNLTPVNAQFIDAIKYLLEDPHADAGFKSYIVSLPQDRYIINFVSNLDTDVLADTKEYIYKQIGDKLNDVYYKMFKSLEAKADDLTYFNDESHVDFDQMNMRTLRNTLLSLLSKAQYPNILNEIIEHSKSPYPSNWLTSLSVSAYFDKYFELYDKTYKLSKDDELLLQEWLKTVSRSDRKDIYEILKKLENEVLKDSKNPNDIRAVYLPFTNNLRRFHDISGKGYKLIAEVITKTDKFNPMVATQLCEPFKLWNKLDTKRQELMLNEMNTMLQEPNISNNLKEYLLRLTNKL

Row | Compound | inhibition
1 | CCOC(=O)CSc1nc(C)c2cccc(C)c2n1 | 0.76%
2 | CC(C)COc1ccc(/C=C2/Sc3ccccc3C2=O)cc1 | -0.23%
3 | O=C(CCn1c(=O)oc2ccccc21)Nc1ccc2c(c1)OCCO2 | -5.19%
4 | CCOC(=O)CC1C(=O)NCCN1S(=O)(=O)c1ccc(C)cc1 (stereo not drawn) | -1.42%
5 | CCN1C(=O)S/C(=C/c2c(OCc3ccc(C(=O)O)cc3)ccc3ccccc23)C1=O | 9.62%
6 | O=S(=O)(Nc1cc(Sc2ncn[nH]2)c(O)c2ccccc12)c1ccccc1 | 13.5%
7 | Cc1ccc(C(=O)NCc2ccc(Cl)c(Cl)c2)o1 | 7.75%
8 | Cc1nc(COC(=O)c2ccc(CO)cc2)cs1 | 4.37%
9 | COc1ccc(NC(=O)CSc2nnc(Cc3cccn3C)n2-c2ccc(F)cc2)cc1 | 23.8% (active)
10 | CC(=O)Nc1ccc(NC(=O)C2CCCN2C(=O)Nc2ccc(F)c([N+](=O)[O-])c2)cc1 (stereo not drawn) | 2.21%
11 | O=C(NC1CCCC1)C(c1ccccc1)N(C(=O)c1ccco1)C1CCCC1 (stereo not drawn) | 17.7%
12 | O=C(NCCOc1ccccc1F)c1cc(F)c(F)cc1Cl | 3.2%
13 | CCc1nn(C(C)C(=O)N2CCc3ccccc3C2)c(=O)c2cc3occc3n12 (stereo not drawn) | 2.28%
14 | COc1cc(C(=O)Nc2ccc([N+](=O)[O-])cn2)cc(OC)c1OC | 13.8%
15 | COc1ccc2cc3cc(C(=O)NCCCN4CCOCC4)oc3nc2c1 | 18.2%
16 | CC(C(=O)N1CCN(C)CC1)N1C(=O)c2ccccc2C1=O (stereo not drawn) | 7.24%
17 | CCN(CC)Cc1ccc(NC(=O)c2sc3cc(Cl)ccc3c2Cl)cc1 | 5.72%
18 | O=C(NCc1ccccn1)C(=O)NCc1ccccn1 | 5.31%
19 | O=S(=O)(NCC(c1cccnc1)N1CCN(c2ccc(F)cc2)CC1)c1cccs1 (stereo not drawn) | -1.2%
20 | COc1ccc2cc(C(=O)C3CCCN(C(=O)CSc4nnc(C)o4)C3)ccc2c1 (stereo not drawn) | 12.3%
21 | O=C(c1cccnc1)N1CCN(c2ccc([N+](=O)[O-])cc2Cl)CC1 | 7.28%
22 | CC(C)(C)NC(=O)NC(=O)COC(=O)CCCc1c[nH]c2ccccc12 | 3.27%
23 | CN(C(=O)c1ccccc1)C1(C)CCS(=O)(=O)C1 (stereo not drawn) | -2.77%
24 | CN(c1ccccc1C(=O)Nc1ccc(F)c(F)c1)S(C)(=O)=O | 0.14%

Row | Compound | inhibition
25 | C=CCSC1=N/C(=C\c2cc(OCC)c(OC(C)=O)c([N+](=O)[O-])c2)C(=O)S1 | 10.7%
26 | COc1ccc(-n2nnnc2SCC(=O)N2CCCC2)cc1OC | 0.63%
27 | O=C(Nc1ccc(-n2nncc2-c2ccco2)cc1)c1cccc(F)c1 | 1.93%
28 | C=CCNC(=O)c1ccc([N+](=O)[O-])c(Cl)c1 | 1.78%
29 | COc1cc(/C=C2/NC(=O)N(Cc3ccccc3F)C2=O)cc(OC)c1O | 11%
30 | CC(C)C[C@H](NC(=O)c1nc[nH]c1C(=O)N[C@@H](CC(C)C)C(=O)OC(C)(C)C)C(=O)OC(C)(C)C | -5.44%
31 | Cc1ccc(S(=O)(=O)c2nc(NCCCn3ccnc3)sc2Cl)cc1 | 1.08%
32 | CC1CC(=O)Nc2ccccc2N1S(=O)(=O)c1ccc(Br)cc1 (stereo not drawn) | -1.92%
33 | CC(=O)Nc1ccccc1-c1nc2ccc(C(=O)N3CCN(c4cc(C)ccc4C)CC3)cc2[nH]c1=O | 4.66%
34 | Cc1ccc(-c2nc(N=Nc3ccc(O)cc3)n[nH]2)cc1 | 15.9%
35 | Cc1ccc2c(c1)NCCO2 | 9.62%
36 | COc1ccc(OC)c2sc(NC(=O)c3ccc(S(=O)(=O)N4CCOCC4)cc3)nc12 | -1.73%
37 | COc1cc(/C=C/C(=O)O)ccc1OS(=O)(=O)c1ccc(C)cc1 | 0.48%
38 | COc1ccc(-c2nc(C#N)c(NCCCN3CCOCC3)o2)cc1 | 27.7% (active)
39 | O=c1[nH]c(CN2CCN(c3ccc([N+](=O)[O-])cc3)CC2)nc2ccsc12 | 25.9% (active)
40 | COc1cc(C(=O)OCC(=O)NCc2ccco2)cc(OC)c1OC | 7.63%
41 | CCSc1nc2ccccc2n1CC(=O)N1CCOCC1 | 8.83%
42 | CCC(=O)Nc1nc(C)c(-c2csc(Nc3ccc(S(=O)(=O)Nc4cc(C)on4)cc3)n2)s1 | 6.43%
43 | O=C(CSc1ccc(-c2ccccn2)nn1)c1ccc(F)cc1 | 1.12%
44 | CCOc1ccc(NC(=O)c2ccccc2OC)cc1 | 5.95%
45 | Nc1nc(NC(=O)c2ccccc2Cl)nn1-c1ccccc1 | -0.99%
46 | Cn1c(CNc2ccccc2O)nc2ccccc21 | 25% (active)
47 | Cc1nc2ccc(Cl)cc2c(-c2ccccc2)c1CC(=O)O | 14.4%
48 | COc1ccc(/C=C(/C#N)C(=O)Nc2ccc(O)cc2)cc1C(=O)O | 15.9%

Row | Compound | inhibition
49 | O=S(=O)(Nc1ncccn1)c1ccc(NS(=O)(=O)c2cc(Cl)ccc2Cl)cc1 | 30.4%
50 | COc1cccc(C(=O)NCc2ccccc2OC)c1 | 0.04%
51 | Cc1c(C(=O)NCC(C)C)sc2nc(-c3ccc(F)cc3)cn12 | -1.14%
52 | CS(=O)(=O)N1CCC(C(=O)Nc2ccc(F)cc2F)CC1 | -3.46%
53 | COC(=O)c1cc(NS(=O)(=O)c2ccc3c(c2)CCC(=O)N3)cc(C(=O)OC)c1 | 8.87%
54 | COc1ccc(NC(=O)c2ccc(S(=O)(=O)N(C)C)cc2)cc1OC | -1.14%
55 | CCCCc1[nH]c(=O)c(C#N)c2c1CSC(C)(C)C2 | 23.7% (active)
56 | CCOc1ccc(/C=C2\SC(=S)N(C(C(=O)O)c3ccccc3)C2=O)cc1OC (stereo not drawn) | 14.7%
57 | Cc1ccc(S(=O)(=O)c2c(C)nn(C(C)(C)C)c2OC(=O)c2ccco2)cc1 | 27.3% (active)
58 | Cc1c(CCC(=O)O)c(=O)oc2cc(O)ccc12 | 18.6%
59 | Fc1cccc(/C=N/Nc2ncnc3nc[nH]c23)c1 | 17.8%
60 | O=C(O)CCC(=O)N(Cc1cccnc1)Cc1cccc(F)c1 | 6.62%
61 | O=S(=O)(Nc1ncnc2sc3c(c12)CCC3)c1ccc2ccccc2c1 | 27.9% (active)
62 | Cc1cc(C(=O)NCc2cccs2)nn1C | 3.72%
63 | COC(=O)CP(=O)(c1ccccc1)c1ccccc1 | 6.71%
64 | CCOC(=O)CCCCC(=O)c1[nH]c(=O)[nH]c1CSc1nc(-c2ccccc2)c(C#N)c(=O)[nH]1 | 23.6% (active)
65 | CCc1cc(=O)oc2cc(C)cc(OCc3nn[nH]n3)c12 | 9.2%
66 | COc1cc(/C=C(/C#N)c2ccc(F)cc2)ccc1OCc1ccc(C(=O)O)o1 | 27.4% (active)
67 | CCOC(=O)c1ccc2[nH]c3c(c2c1)CCCC3O (stereo not drawn) | 0.31%
68 | CCOc1cc(CNc2ccc(O)cc2)cc(Br)c1OCc1ccccc1F | 25.5% (active)
69 | O=C(NC(Cc1ccccc1)c1nc2ccccc2[nH]1)C1CC(=O)N(c2ccc3c(c2)OCCO3)C1 (stereo not drawn) | 26% (active)
70 | CCOC(=O)C1CCN(C(=O)COc2ccc(N(C)S(=O)(=O)c3ccc(OCC)cc3)cc2)CC1 | -2.18%
71 | COc1cc(NC(=O)Cc2cccs2)ccc1-n1cnnn1 | 4.02%
72 | O=C(NN1CCOCC1)c1sc2cccc(F)c2c1Cl | 4.71%

Row | Compound | inhibition
73 | COC(=O)/C(=C\Nc1cccc(Cl)c1C)c1ncc(C(F)(F)F)cc1Cl | -7.97%
74 | CC(=O)c1cccc(NC(=O)N2CCCc3ccccc32)c1 | 7.74%
75 | CN(C)CCCNc1oc(-c2ccccc2)nc1C#N | 5.83%
76 | Cc1cccc(N(CC(=O)NC2CCCC2)C(=O)CS(=O)CC(=O)Nc2ccc3c(c2)OCO3)c1 (stereo not drawn) | 1.66%
77 | CCN(CC)S(=O)(=O)c1ccc(NC(=O)CC(NC(C)=O)c2ccccc2)cc1 (stereo not drawn) | -1.24%
78 | C=CCn1c(CNc2ccc(C)cc2)nnc1SCC(=O)N/N=C/c1ccc(O)cc1 | 14.4%
79 | Cc1nc(SCC(=O)O)c2oc3ccccc3c2n1 | 3.31%
80 | Fc1ccc(CN2CCSCC2)cc1Br | 0.38%
81 | COc1ccc(NC(=O)CSc2nnc(-c3ccccc3C)n2C)cc1 | 27.4% (active)
82 | C=CCn1c(=O)c2ccccc2n2c(SCc3nnc(-c4ccccc4Br)o3)nnc12 | 2.98%
83 | COc1ccc2[nH]c(=O)c(NC(N)=S)nc2c1 | 16.1%
84 | CN1CCN(Cc2oc(CO)cc(=O)c2O)CC1 | -1.32%
85 | Cc1ccc2oc(=O)n(Cc3ccccc3OC(C)C)c2c1 | 1.91%
86 | Cc1ncc(CO)c(/C=N/NC(=O)c2ccc(O)cc2)c1O | 7.46%
87 | O=S(=O)(Nc1ccc2c(c1)OCCO2)c1cccs1 | -2.25%
88 | COc1ccc(NC(=O)c2ccc3c(SCC(=O)O)c4c(nc3c2)CCCC4)cc1Cl | 6.4%
89 | Cc1ccc2c(CN3C(=O)NC4(CCCCC4)C3=O)cc(=O)oc2c1C | 8.97%
90 | CCS(=O)(=O)N1CCC(C(=O)NCc2cccs2)CC1 | 10.2%
91 | O=C(O)CCC(=O)Nc1nc2ccccc2s1 | 1.12%
92 | CC(=O)Nc1ccc(Nc2cc(-c3ccccc3)nc3ncnn23)cc1 | 1.24%
93 | Cc1nc2ccccc2c2oc(C(=O)N3CCC(N4CCCCC4)CC3)cc12 | -1.44%

From PubChem BioAssay AID1445 (SRMLSC, 2008)
